Data as given in PubChem BioAssay AID1159580 (chemical genetic matrix, 2015).
Screen size: about 5,500 compounds; about 2,000 (36%) were called active. Not shown: some 18% with an inconclusive outcome. Cut-off read from the data, not from the text of the source: active = normalized growth mostly below about 0.91 (no sharp cut-off); inconclusive = no clear call, values can overlap the other calls; inactive = mostly above about 0.92. Some of the results follow.

Test: chemical genetic growth profiling, strain panel (AID 1159580);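 note: tested at 20 µM; growth read once vehicle control cultures reached saturation at 30 °C; 1 = growth at the plate median or of vehicle wells; lower values mean less growth of the strain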
Settings: growth OD

Measured: normalized growth

COc1cc(C)c2c(=O)c3c(O)cc(O)cc3oc2c1
active: S. cerevisiae deletion strains, locus YDL192W, strain arf1, hits give low values 0.891 | S. cerevisiae deletion strains, locus YDR318W, strain mcm21, hits give low values 0.906 | S. cerevisiae deletion strains, locus YDR502C, strain sam2, hits give low values 0.92 | S. cerevisiae deletion strains, locus YGL086W, strain mad1, hits give low values 0.904 | S. cerevisiae deletion strains, locus YGR252W, strain gcn5, hits give low values 0.764 | S. cerevisiae deletion strains, locus YHR079C, strain IRE1 (second series), hits give low values 0.925 | S. cerevisiae deletion strains, locus YHR200W, strain rpn10, hits give low values 0.904 | S. cerevisiae deletion strains, locus YKR001C, strain vps1, hits give low values 0.871 | S. cerevisiae deletion strains, locus YLR418C, strain cdc73, hits give low values 0.815 | S. cerevisiae deletion strains, locus YML032C, strain rad52, hits give low values 0.829 | S. cerevisiae deletion strains, locus YMR223W, strain ubp8, hits give low values 0.884 | S. cerevisiae deletion strains, locus YNL233W, strain BNI4, hits give low values 0.86 | S. cerevisiae deletion strains, locus YNL250W, strain rad50, hits give low values 0.889 | S. cerevisiae deletion strains, locus YNL307C, strain MCK1, hits give low values 0.868 | S. cerevisiae deletion strains, locus YOL147C, strain pex11, hits give low values 0.923 | S. cerevisiae deletion strains, locus YPR163C, strain tif3, hits give low values 0.896 | S. cerevisiae deletion strains, locus YPR167C, strain met16, hits give low values 0.883
inactive: S. cerevisiae deletion strains, locus YBR021W, strain FUR4, hits give low values 0.936 | S. cerevisiae deletion strains, locus YBR229C, strain ROT2, hits give low values 0.975 | S. cerevisiae deletion strains, locus YCL029C, strain bik1, hits give low values 0.95 | S. cerevisiae deletion strains, locus YDL035C, strain GPR1, hits give low values 0.994 | S. cerevisiae deletion strains, locus YDL074C, strain BRE1, hits give low values 0.95 | S. cerevisiae deletion strains, locus YDL101C, strain DUN1, hits give low values 0.974 | S. cerevisiae deletion strains, locus YDL185W, strain tfp1, hits give low values 0.955 | S. cerevisiae deletion strains, locus YDR101C, strain arx1, hits give low values 0.943 | S. cerevisiae deletion strains, locus YDR162C, strain NBP2, hits give low values 0.967 | S. cerevisiae deletion strains, locus YDR388W, hits give low values 0.941 | S. cerevisiae deletion strains, locus YEL061C, strain CIN8, hits give low values 1.02 | S. cerevisiae deletion strains, locus YER110C, hits give low values 0.948 | S. cerevisiae deletion strains, locus YER167W, strain BCK2, hits give low values 0.983 | S. cerevisiae deletion strains, locus YGL078C, strain dbp3, hits give low values 0.946 | S. cerevisiae deletion strains, locus YGL248W, strain PDE1, hits give low values 0.934 | S. cerevisiae deletion strains, locus YGR135W, strain pre9, hits give low values 0.93 | S. cerevisiae deletion strains, locus YHR094C, strain hxt1, hits give low values 0.961 | S. cerevisiae deletion strains, locus YHR129C, strain ARP1, hits give low values 0.995 | S. cerevisiae deletion strains, locus YIL066C, strain RNR3, hits give low values 0.986 | S. cerevisiae deletion strains, locus YIL073C, strain SPO22, hits give low values 0.923 | S. cerevisiae deletion strains, locus YIL125W, strain kgd1, hits give low values 0.957 | S. cerevisiae deletion strains, locus YIR030C, strain dcg1, hits give low values 0.953 | S. cerevisiae deletion strains, locus YJL095W, strain BCK1, hits give low values 0.829 | S. cerevisiae deletion strains, locus YJL134W, strain LCB3, hits give low values 0.981 | S. cerevisiae deletion strains, locus YJL168C, strain set2, hits give low values 0.975 | S. cerevisiae deletion strains, locus YJL187C, strain SWE1 (second series), hits give low values 0.953 | S. cerevisiae deletion strains, locus YJR043C, strain POL32, hits give low values 0.979 | S. cerevisiae deletion strains, locus YKL009W, strain mrt4, hits give low values 0.911 | S. cerevisiae deletion strains, locus YKL068W, hits give low values 0.971 | S. cerevisiae deletion strains, locus YKL085W, strain MDH1 (second series), hits give low values 0.952 | S. cerevisiae deletion strains, locus YKL085W, strain MDH1, hits give low values 0.952 | S. cerevisiae deletion strains, locus YKL190W, strain CNB1, hits give low values 1 | S. cerevisiae deletion strains, locus YLR039C, strain RIC1, hits give low values 0.865 | S. cerevisiae deletion strains, locus YLR058C, strain SHM2, hits give low values 0.941 | S. cerevisiae deletion strains, locus YLR102C, strain apc9, hits give low values 0.969 | S. cerevisiae deletion strains, locus YLR262C, strain YPT6, hits give low values 0.846 | S. cerevisiae deletion strains, locus YLR268W, strain sec22, hits give low values 0.941 | S. cerevisiae deletion strains, locus YLR330W, strain CHS5, hits give low values 0.973 | S. cerevisiae deletion strains, locus YLR371W, strain rom2, hits give low values 0.936 | S. cerevisiae deletion strains, locus YML016C, strain PPZ1, hits give low values 0.974 | S. cerevisiae deletion strains, locus YML124C, strain tub3, hits give low values 0.967 | S. cerevisiae deletion strains, locus YMR078C, strain ctf18, hits give low values 0.954 | S. cerevisiae deletion strains, locus YMR263W, strain SAP30, hits give low values 0.979 | S. cerevisiae deletion strains, locus YMR307W, strain GAS1, hits give low values 0.752 | S. cerevisiae deletion strains, locus YNL067W, strain RPL9B, hits give low values 0.992 | S. cerevisiae deletion strains, locus YNL128W, strain TEP1, hits give low values 0.985 | S. cerevisiae deletion strains, locus YNL153C, strain GIM3, hits give low values 0.989 | S. cerevisiae deletion strains, locus YNL271C, strain bni1, hits give low values 0.953 | S. cerevisiae deletion strains, locus YNL298W, strain CLA4, hits give low values 0.962 | S. cerevisiae deletion strains, locus YNR052C, strain pop2, hits give low values 0.933 | S. cerevisiae deletion strains, locus YOL012C, strain htz1 0.866 | S. cerevisiae deletion strains, locus YOR061W, strain CKA2, hits give low values 0.982 | S. cerevisiae deletion strains, locus YOR069W, strain VPS5, hits give low values 0.997 | S. cerevisiae deletion strains, locus YOR136W, strain idh2, hits give low values 0.925 | S. cerevisiae deletion strains, locus YOR144C, strain elg1, hits give low values 0.954 | S. cerevisiae deletion strains, locus YOR184W, strain ser1, hits give low values 0.918 | S. cerevisiae deletion strains, locus YOR316C, strain cot1, hits give low values 0.96 | S. cerevisiae deletion strains, locus YPR119W, strain clb2, hits give low values 0.956 | S. cerevisiae deletion strains, locus YPR141C, strain kar3, hits give low values 0.958 | S. cerevisiae deletion strains, strain wtn01, hits give low values 0.919 | S. cerevisiae strains, strain wild type, hits give low values 0.932
